# Results from PubChem BioAssay (NCI).
# Compounds without any hit were thinned out: in the full panel of roughly 79,000, 15% have a hit. A number with no mark means an inactive call. Calls of active or inactive are those of the source. No stated cut-off is given here; in the data, active means growth inhibition above about 70%; inactive means the rest.
# How the values were obtained:
# [1] = NCI Yeast Anticancer Drug Screen. Data for the rad50 strain (AID 155);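 further: 0% = growth of vehicle-only cultures of the same strain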; conditions: S. cerevisiae rad50 strain growth inhibition; at 50.0 µM; hits give high values
# In short: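 Growth of the mutant yeast was measured after compound exposure and referenced to vehicle-treated cultures.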
# [2] = NCI Yeast Anticancer Drug Screen. Data for the mec2-1 strain (AID 157); conditions: S. cerevisiae mec2-1 strain, at 50.0 µM, hits give high values
# In short: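 Growth inhibition is read against vehicle-treated controls after compound exposure of the mec2-1 yeast strain, which is defective in DNA damage repair or cell cycle control.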
# [3] = NCI Yeast Anticancer Drug Screen. Data for the sgs1 mgt1 strain (AID 161);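 further: 0% = growth of cultures given vehicle only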; conditions: S. cerevisiae sgs1 mgt1 strain, at 50.0 µM, hits give high values
# In short: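 Growth of a repair-deficient yeast mutant was monitored after compound treatment and expressed as inhibition relative to vehicle-treated cultures.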
# [4] = NCI Yeast Anticancer Drug Screen. Data for the cln2 rad14 strain (AID 165);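 further: 0% = growth equal to vehicle treated cultures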; conditions: S. cerevisiae cln2 rad14 strain, at 50.0 µM, hits give high values
# In short: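 Growth inhibition, relative to vehicle-treated controls, is the read-out. The test organism is a yeast strain with defined genetic alterations, cln2 rad14.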
# [5] = NCI Yeast Anticancer Drug Screen. Data for the bub3 strain (AID 167); conditions: S. cerevisiae bub3 mutant strain, at 50.0 µM, hits give high values
# In short: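 Whole-cell yeast assay. The mutant strain was incubated with compounds, and growth inhibition was determined by comparison with vehicle-treated cells.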
# [6] = NCI Yeast Anticancer Drug Screen. Data for the mlh1 rad18 strain (AID 175); conditions: S. cerevisiae mlh1 rad18 strain growth inhibition; at 50.0 µM; hits give high values
# In short: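 Cells of a genetically altered yeast strain, deficient in DNA damage repair, were treated with compound. Their growth was then compared with that of vehicle-treated cultures to give inhibition.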
Compound,growth inhibition [1],growth inhibition [2],growth inhibition [3],growth inhibition [4],growth inhibition [5],growth inhibition [6]
COc1ccc(S(=O)(=O)N/N=C\c2cc(I)cc(I)c2O)cc1,27.9%,7.9%,25.2%,14.6%,-1.8%,5.1%
O=C1OC(=O)C2=C1CCCC2,8.05%,-18.9%,18.8%,-1.15%,-18%,6.7%
OCCOc1ccc2ccccc2c1-c1c(OCCO)ccc2ccccc12,98.5% (active),95.7% (active),98.5% (active),97.7% (active),98.9% (active),98.6% (active)
O=c1n(-c2ccccc2)c(=O)n2c(=O)n(-c3ccccc3)c(=O)n12,-23.4%,-1.55%,-10.7%,-44.9%,-9%,1.15%
CCN(CC)C(=O)N1CCN(c2ccccc2)CC1,-1.4%,12.3%,-4.95%,5.65%,3.45%,-23.8%
Nc1ccc(N(S(=O)(=O)c2ccccc2)S(=O)(=O)c2ccccc2)nc1,27.4%,6.3%,11.1%,-4.45%,2.25%,17.7%
C1=C(c2ccccc2)C(OC2Oc3ccccc3C=C2c2ccccc2)Oc2ccccc21 (stereo not given),23.1%,-2.15%,6.35%,11.9%,22.2%,-3.65%
Nc1ccccc1OCOCOc1ccccc1N,-11.7%,-17.8%,-7%,-11.4%,-6.3%,-10.3%
Cc1ccccc1S(=O)(=O)NSc1ccccc1[N+](=O)[O-],28.2%,-5.25%,33%,1.85%,-12.8%,25.7%
CN1c2ccccc2N(C(=O)c2ccc([N+](=O)[O-])cc2)C(CC(=O)O)c2cccn21 (stereo not given),2.6%,-30.9%,-15.8%,4.6%,-16.3%,3%
COc1cc2c[n+](C)c3ccccc3c2cc1OC,4.75%,12%,-16.6%,-7.3%,-21.1%,-6.35%
COC(=O)C(C)=C1CCCCC1,17.9%,-3.9%,-13.2%,-38%,11.6%,-13.2%
O=C1C=C(C2CCCCC2)C(=O)c2ccccc21,17%,2.6%,15.4%,18.3%,58.5%,10.3%
Cn1c(=O)c2[nH]c([N+](=O)[O-])nc2n(C)c1=O,23.4%,-10%,-0.3%,13.6%,-20.1%,25.8%
CC(C)CNC(=S)N/N=C/C=C/c1ccc([N+](=O)[O-])cc1,4.2%,10.4%,23.4%,-16.7%,2.7%,23.3%
O=NN(C(=O)NCCCl)c1[nH]c(=O)ncc1Br,-8.6%,-13.7%,-16%,-25.4%,-7.95%,-6.7%
CC(=O)OC1CC2(c3ccccc3)C(=O)c3ccccc3N2O1 (stereo not given),27.2%,-16.6%,-11.8%,-12.7%,10.2%,19.6%
O=C1CCc2cc3c(cc21)CC1(Cc2cc4c(cc2C1)CCCC4)C3,-28.4%,-8.8%,-22.2%,-18.1%,17.2%,-20.3%
COc1cc(NCC2COc3c(ccc(OC)c3OC)C2=O)c([N+](=O)[O-])cc1OC (stereo not given),9.35%,20.2%,8.15%,15.4%,-5.3%,21.4%
Cc1cccnc1Br,-25.2%,-9.85%,-5.05%,-29.6%,-5.65%,-26.1%

Compound,growth inhibition [1],growth inhibition [2],growth inhibition [3],growth inhibition [4],growth inhibition [5],growth inhibition [6]
O=c1[nH]c2ccccc2[nH]1,-18.8%,-14.9%,-7.6%,-28%,-13.2%,-14.4%
N#C/C(=C1\OC(N)=C(c2ccc(Cl)cc2)C1=O)c1ccc(Cl)cc1,2.9%,-8.45%,6.8%,18.4%,2.15%,9.2%
Nc1cc(=O)[nH]c(SC2OC(CO)C(O)C2O)n1 (stereo not given),29.1%,-9.6%,9%,-44.1%,0.1%,17.6%
Cc1ccc(S(=O)CC(CF)OCn2cc(C)c(=O)[nH]c2=O)cc1 (stereo not given),1.6%,6.65%,-42.6%,10.2%,-16.1%,-53%
CC(=O)Nc1ccc2c(=O)cc[nH]c2n1,13.7%,2.9%,2.4%,1.9%,-2.95%,31.2%
C[n+]1ccc(/C=C/c2c[nH]c3ccccc23)cc1,6.25%,10.8%,3.6%,-1.75%,5.1%,-8.3%
Cn1c[n+](-c2ccccc2)c([S-])n1,-0.05%,5.05%,5.15%,-22.5%,-24.9%,-7.4%
CN(C(=O)C1(C(=O)C=[N+]=[N-])CC1)c1ccccc1,-3.8%,-4.4%,-14.8%,1.3%,-2.55%,7.3%
C/C(=N/Nc1ccc([N+](=O)[O-])cc1[N+](=O)[O-])C1=CCCCC1,-0.2%,-1.35%,-0.95%,-4.8%,3.15%,-4.85%
NC(=S)c1ccncc1,6.5%,8.15%,13%,12.7%,5%,-27.4%
CC(C)N1CCC(OC(=O)Nc2ccccc2)C1 (stereo not given),3.85%,5.6%,-7.75%,-27.1%,-14.5%,8.35%
COc1cc(C(c2ccc3c(c2)OCO3)N2C(=O)CCC2C(=O)O)cc(OC)c1OC (stereo not given),-14.1%,-15.6%,-18.8%,-11.7%,-7.8%,-10.2%
CCCCC(CC)CN(CCOC(=O)c1cc2ccccc2oc1=O)CC(CC)CCCC (stereo not given),20.8%,-4.2%,48.8%,55%,20.8%,31.8%
CC(CC(=O)O)C(C)(C#N)C(=O)O (stereo not given),1.8%,1.4%,2.8%,-41.5%,0.05%,-4.95%
CC(=O)OCC1OC(N2C(=O)C(=O)c3cc(C)ccc32)C(OC(C)=O)C(OC(C)=O)C1OC(C)=O (stereo not given),59.8%,10.2%,5.85%,1.7%,41%,33.4%
CCN(CC)C(=O)CC1(O)CCCCC1,-9.7%,-11.2%,-3.15%,-9.65%,2.3%,4.2%
N#C/C(=C\c1cccs1)C(=O)c1ccco1,10.2%,4.65%,24.1%,25.2%,17.2%,-5.85%
COC(=O)C1=CCS(=O)(=O)C1,-7.45%,-7.8%,-4.3%,6.1%,15%,-9.5%
O=C1c2ccccc2OCC1/C=N/O (stereo not given),1.9%,-24.1%,-26.4%,32.2%,-34.1%,-10.8%
C=C(C)CNC(=S)N(N)c1ccc(OC)cc1,39.5%,9.75%,16.6%,-2.2%,12.4%,36.1%
